Results filed as inconclusive are left out. Active and inactive are the calls of the source. How the source made its calls: active means hit-call score of the fitted dose curve at least 0.9, where 1 is the maximum; inconclusive means response in the unintended direction; inactive means score below 0.9. *1 amine or outer side, *2 acyl side, *3 side chain or, on linkers, in order; H or OH if unused. Where a SMILES comes first, the peptide text is derived from it. Bridges are numbered along the chain shown (N, C = ends). [ ]: non-standard residue; d: D form. The star is where a group is joined. X3 = NC1=N[C@@H]([C@H](N[*:1])C(=O)[*:2])C[C@H](O)N1; ΔAla(Z-3-ureido) = NC(=O)N/C=C(\N)C(=O)O; β3hOrn = NCCC[C@H](N)CC(=O)*; Dap = NC[C@H](N)C(=O)O
Experiments:
[1] = TOX21_p53_BLA_p2_viability: Viability Assessment in the Tox21 HCT-116 p53 Agonism Beta-lactamase Assay, Phase 2 (AID 2283591);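 further: compound exposure lasted 16 h at 37 °C; actives lower the ATP signal meaning cytotoxicity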
How it was run: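 HCT-116 p53-bla cells (4000/well) rested 5 h at 37C, then received compounds in DMSO (217-fold dilution) for 16 h at 37C, 5% CO2. After the CCF4 read, CellTiter-Glo was added; ATP luminescence was read after 30 min at room temperature.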

[2] = molecular target: Cellular tumor antigen p53 (Homo sapiens) (UniProt P04637); test: TOX21_p53_BLA_p2_ratio: Tox21 HCT-116 p53 Agonism Beta-lactamase Assay, Ratio, Phase 2 (AID 2283592)
How it was run: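 DMSO-normalized, positive-direction endpoint derived from the 460 nm/530 nm FRET ratio in HCT116 p53 beta-lactamase reporter cells exposed 16 h at 37C and loaded with CCF4-AM for 2 h.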

[3] = TOX21_p53_BLA_p4_viability: Viability Assessment in the Tox21 HCT-116 p53 Agonism Beta-lactamase Assay, Phase 4 (AID 2283597);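 further: hits lower the luminescence signal meaning cytotoxicity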
How it was run: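 In this multiplexed secondary endpoint, HCT116 cells (4000 per well, compound at 5 h, 16 h treatment) received CellTiter-Glo after the beta-lactamase read. Luminescence after 30 min RT reflects ATP, and falling signal marks cytotoxicity.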

[4] = molecular target: Cellular tumor antigen p53 (Homo sapiens) (UniProt P04637); test: TOX21_p53_BLA_p5_ratio: Tox21 HCT-116 p53 Agonism Beta-lactamase Assay, Ratio, Phase 5 (AID 2283599)
How it was run: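 HCT-116 cells carrying a p53-inducible beta-lactamase reporter were seeded at 4000 cells/well and dosed after 5 h with compound in DMSO (217-fold dilution). After 16 h at 37C, CCF4-AM substrate was added for 2 h, and the 460/530 nm emission ratio was scored as gain-of-signal versus DMSO.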

[5] = TOX21_p53_BLA_p5_viability: Viability Assessment in the Tox21 HCT-116 p53 Agonism Beta-lactamase Assay, Phase 5 (AID 2283600)
How it was run: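 Here cell health was gauged by ATP levels in wells holding 4000 cells, each treated 16 h with DMSO-delivered compounds at 217-fold dilution; reduced luminescence marked toxicity.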

[6] = molecular target: Cellular tumor antigen p53 (Homo sapiens) (UniProt P04637); test: TOX21_p53_BLA_p4_ratio: Tox21 HCT-116 p53 Agonism Beta-lactamase Assay, Ratio, Phase 4 (AID 2283601)
How it was run: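 HCT116 cells carrying an inducible beta-lactamase reporter were plated at 4000 cells/well, rested 5 h, then exposed to compounds in DMSO (217-fold dilution) for 16 h at 37C. CCF4-AM substrate was loaded 2 h at room temperature; 460/530 nm emission ratio scored gain-of-signal versus DMSO.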

Measured: outcome

Cellular tumor antigen p53 (Homo sapiens), sequence (P04637 whole entry, looked up): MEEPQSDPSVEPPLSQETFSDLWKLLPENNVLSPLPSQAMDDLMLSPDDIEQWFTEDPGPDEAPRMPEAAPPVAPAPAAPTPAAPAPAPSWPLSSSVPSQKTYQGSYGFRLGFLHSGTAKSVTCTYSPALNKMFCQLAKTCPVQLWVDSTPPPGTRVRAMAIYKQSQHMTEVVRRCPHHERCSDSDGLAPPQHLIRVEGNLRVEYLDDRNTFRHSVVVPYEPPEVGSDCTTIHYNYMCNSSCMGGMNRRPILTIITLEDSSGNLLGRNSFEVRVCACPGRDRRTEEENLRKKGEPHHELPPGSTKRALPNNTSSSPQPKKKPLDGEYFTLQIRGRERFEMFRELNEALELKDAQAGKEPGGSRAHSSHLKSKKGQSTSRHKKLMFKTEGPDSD

Nc1ncnc(Nc2ccc(Cl)cc2)n1
inactive: [1] | [2] | [3] | [4] | [5] | [6]

CCOC(=O)[C@H](CCc1ccccc1)N[C@H]1CCCN2CCC[C@@H](C(=O)O)N2C1=O
inactive: [1] | [2] | [3] | [4] | [6]

C[N+]1(C)CCC(OC(=O)C(O)(c2ccccc2)C2CCCC2)C1 (stereo not given)
inactive: [1] | [2] | [3] | [4] | [5] | [6]

C=CC(=O)OCCCCCCCC
inactive: [1] | [2] | [3] | [5]

O=S(=O)(O)CCS
inactive: [1] | [2] | [3] | [4] | [5] | [6]

CO/N=C(/C(=O)N[C@@H]1C(=O)N2C(C(=O)OCOC(=O)C(C)(C)C)=C(C)CS[C@H]12)c1csc(N)n1
inactive: [1] | [2] | [3] | [5]

O=C1NC(=O)[C@@]2(CCOc3ccc(F)cc32)N1
inactive: [1] | [2] | [3] | [4] | [5] | [6]

O=C1N(c2ccccc2)c2ccccc2C1(Cc1ccncc1)Cc1ccncc1
inactive: [1] | [2] | [3] | [4] | [6]

C=C1c2c(Cl)ccc(O)c2C(O)=C2C(=O)[C@]3(O)C(O)=C(C(N)=O)C(=O)[C@@H](N(C)C)[C@@H]3[C@@H](O)[C@H]12
inactive: [1] | [2] | [3] | [5]

Cc1cc(Cl)c(C)cc1Cl
inactive: [1] | [2] | [3] | [4] | [6]

CCCCCOC(=O)Nc1nc(=O)n([C@@H]2O[C@H](C)[C@@H](O)[C@H]2O)cc1F
inactive: [1] | [2] | [3] | [4] | [5] | [6]

C=CCCCCCCC=C
inactive: [1] | [2] | [3] | [5] | [6]

O=S(=O)(Cl)c1c(Cl)cccc1Cl
inactive: [1] | [2] | [3] | [4] | [5] | [6]

CCOc1cc(OCC)c(C(=O)CCC(=O)O)cc1OCC
inactive: [1] | [2] | [3] | [5] | [6]

C=C[C@]1(C)C[C@@H](OC(=O)CSCCN(CC)CC)[C@]2(C)[C@H](C)CC[C@]3(CCC(=O)[C@H]32)[C@@H](C)[C@@H]1O
inactive: [1] | [2] | [3] | [5]

CN1CCCN=C1COC(=O)C(O)(c1ccccc1)C1CCCCC1 (stereo not given)
inactive: [1] | [2] | [3] | [4] | [6]

O=C(O)c1cccc(O)c1
inactive: [1] | [2] | [3] | [4] | [6]

CCCCCCCCCC(=O)N(C)C
inactive: [1] | [2] | [4] | [5]

O=c1[nH]cnc2nc[nH]c12
inactive: [1] | [2] | [4] | [6]

CC1(C)S[C@@H]2[C@H](N=CN3CCCCCC3)C(=O)N2[C@H]1C(=O)O
inactive: [1] | [2] | [3] | [5] | [6]

CN1c2cc(O)c(N=NC(N)=O)cc2CC1S(=O)(=O)O (stereo not given)
inactive: [1] | [2] | [4]

COc1ccc(N=[N+]([O-])c2ccc(OC)cc2)cc1
inactive: [1] | [2] | [4]

NCCC[C@H](N)CC(=O)N[C@H]1CNC(=O)[C@H]([C@H]2C[C@H](O)NC(N)=N2)NC(=O)/C(=C/NC(N)=O)NC(=O)[C@H](CO)NC(=O)[C@H](CO)NC1=O (β3hOrn-[Dap]SS[ΔAla(Z-3-ureido)][X3]; lactam 1-C)
inactive: [1] | [2] | [3] | [6]

C=CCOc1cc(Cl)ccc1C(=O)NCCN(CC)CC
inactive: [1] | [2] | [4] | [6]

Cc1cc(C)c(NC(=O)CN(CC(=O)O)CC(=O)O)c(C)c1Br
inactive: [1] | [2] | [4] | [5] | [6]

C=CCCCCCCCCCCCCCCCC
inactive: [1] | [2] | [3] | [6]

CC(=O)Oc1cccc(C(=O)O)c1OC(C)=O
inactive: [1] | [2] | [4] | [5]

CC1=C2[C@@H]([C@H](C)CC[C@H]2/C=C(\C)C(=O)O)[C@H](O)C1
inactive: [1] | [2] | [3] | [6]

C[C@@H]1C\C=C/C=C/C=C/C=C/[C@H](O[C@@H]2O[C@H](C)[C@@H](O)[C@H](N)[C@@H]2O)C[C@@H]2O[C@](O)(C[C@@H](O)C[C@@H]3O[C@@H]3/C=C\C(=O)O1)C[C@H](O)[C@H]2C(=O)O
inactive: [1] | [2] | [4]

Nc1ccn(C[C@@H](CO)OCP(=O)(O)O)c(=O)n1
inactive: [1] | [2] | [4] | [5]

CCNc1cc(O)ccc1C
inactive: [1] | [2] | [3] | [5] | [6]

O=c1[nH]c(=O)c2ccccc2o1
inactive: [1] | [2] | [4]

NS(=O)(=O)c1cc2c(cc1Cl)NC(CC1CCCC1)NS2(=O)=O (stereo not given)
inactive: [1] | [2] | [4] | [5]

O=P(O)(O)C(O)(Cn1ccnc1)P(=O)(O)O
inactive: [1] | [2] | [4] | [5] | [6]
